The results in this text go back to paper PMC8136818, “Evolving origin-of-transfer sequences on staphylococcal conjugative and mobilizable plasmids—who’s mimicking whom?”.

Settings in all cases: protein: recombinant; tags: His6-TEV, cleaved; chain copies: 4
For one assay, the target named is T1, SmpO49 (Staphylococcus aureus plasmid pWBG749, UniProt UPI0001BEA96A 1-84).
T1 sequence: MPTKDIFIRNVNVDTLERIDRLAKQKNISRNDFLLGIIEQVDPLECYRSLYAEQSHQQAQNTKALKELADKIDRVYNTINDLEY
Put plainly: SPR (ReDCaT); 150 mM NaCl; 10 mM HEPES, 3 mM EDTA, 0.05% Tween 20, NaCl 150 mM (SmpO49 screens), 300 mM (SmpO45, SmpO408, SmpOUNa screens) or 250 mM (Table S4); pH and temperature not stated; protein 1 uM; high values mean tight binding. The method, boiled down: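 Tag-cleaved protein, expressed in E. coli BL21(DE3)pLysS and purified by nickel-affinity and size-exclusion chromatography, was screened on a Biacore T200 SA chip by reusable DNA capture. OriT oligonucleotides were captured at 1 μM on Fc2, with a control linker on Fc1. Protein at 1 μM was injected at 30 μl/min (60 s contact, 60 s dissociation) in 10 mM HEPES, 150 mM NaCl, 3 mM EDTA, 0.05% Tween 20. DNA binding is reported as %Rmax.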

A further assay deals with T2, SmpO408 (Staphylococcus aureus M0408).
T2 chain: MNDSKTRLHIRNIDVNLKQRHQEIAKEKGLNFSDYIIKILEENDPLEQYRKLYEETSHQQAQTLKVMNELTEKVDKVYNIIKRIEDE
Briefly: SPR (ReDCaT); 300 mM NaCl; 10 mM HEPES, 3 mM EDTA, 0.05% Tween 20, NaCl 150 mM (SmpO49 screens), 300 mM (SmpO45, SmpO408, SmpOUNa screens) or 250 mM (Table S4); pH and temperature not stated; protein 1 uM; high values mean tight binding. The method, boiled down: (§1)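 The running buffer was 10 mM HEPES, 300 mM NaCl, 3 mM EDTA, 0.05% Tween 20, and protein at 1 μM was injected at 30 μl/min for 60 s contact and 60 s dissociation. The protein had been expressed in E. coli BL21(DE3)pLysS, cleaved of its tag, and purified by nickel-affinity and size-exclusion chromatography. OriT oligonucleotides were captured at 1 μM on Fc2 of a Biacore T200 SA chip by reusable DNA capture, and a linker was captured on Fc1. Values are DNA binding expressed as %Rmax.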

The target in the next assay is T3, SmpOUNa (plasmid pC02).
T3 chain: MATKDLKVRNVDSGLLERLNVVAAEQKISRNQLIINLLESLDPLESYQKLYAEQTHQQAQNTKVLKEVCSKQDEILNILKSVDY
The description is as above. The method, boiled down: as §1

The target in the next assay is T4, SmpO45 (Staphylococcus aureus plasmid pWBG745, UniProt UPI0001BEA8D3 1-84).
T4 sequence: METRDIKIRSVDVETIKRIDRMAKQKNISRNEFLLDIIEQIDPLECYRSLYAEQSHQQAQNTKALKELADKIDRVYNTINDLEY
The description is as above. In a few lines:
as §1

B1: ossA49-4 (dsDNA)
DNA 1: TTTTTGATATCACTAT
DNA 2: ATAGTGATATCAAAAA
As to B1, the binding signal in the assay with SmpO49 was 12.1 ± 1.41 %Rmax.

B2: OT408 For/Rev_7 (dsDNA)
DNA 1: GTACAGACACAATATATAGGGGTACATTTT
DNA 2: AAAATGTACCCCTATATATTGTGTCTGTAC
For B2, the binding signal with SmpO408 amounted to 7.42 %Rmax.

B3: OTUNa For/Rev_9 (dsDNA)
DNA 1: GTGTGACAATTTAATTTTTGTGACCCCCAT
DNA 2: ATGGGGGTCACAAAAATTAAATTGTCACAC
On to B3, for which the binding signal in the assay with SmpOUNa was determined as 53.342 ± 0.0463 %Rmax.

B4: OTUNa For/Rev_14 (dsDNA)
DNA 1: TTGAAATATCTGGCTTCGCCAGATTACCCA
DNA 2: TGGGTAATCTGGCGAAGCCAGATATTTCAA
Regarding B4, in the assay with SmpOUNa, the binding signal is 1.29 ± 0.0865 %Rmax.

B5: OT408 For/Rev_8 (dsDNA)
DNA 1: AATATATAGGGGTACATTTTGGGTACAAAA
DNA 2: TTTTGTACCCAAAATGTACCCCTATATATT
In the case of B5, the binding signal with SmpO408 was 5.29 %Rmax.

B6: OTUNa For/Rev_8 (dsDNA)
DNA 1: TGTCACAAAAGTGTGACAATTTAATTTTTG
DNA 2: CAAAAATTAAATTGTCACACTTTTGTGACA
For B6, the binding signal with SmpOUNa came out at 17 ± 0.439 %Rmax.

B7: ossA49-1 (dsDNA)
DNA 1: ATTATGATATCACTAT
DNA 2: ATAGTGATATCATAAT
With B7, the binding signal with SmpO49 was determined as 26.7 ± 1.94 %Rmax.

B8: ossA49-14 (dsDNA)
DNA 1: TTTATGATATCACAAT
DNA 2: ATTGTGATATCATAAA
For the molecule B8, in the assay with SmpO49, the binding signal amounted to 24.9 ± 1.06 %Rmax.

B9: ossA49-16 (dsDNA)
DNA 1: TTTATGATATCACTAA
DNA 2: TTAGTGATATCATAAA
In the case of B9, the binding signal with SmpO49 was 24.8 ± 1.07 %Rmax.

B10: OT408 For/Rev_10 (dsDNA)
DNA 1: GGGTACAAAACGGTTTTATAGGCGCCTAAT
DNA 2: ATTAGGCGCCTATAAAACCGTTTTGTACCC
In the case of B10, the binding signal with SmpO408 is 71.2 %Rmax.

B11: OT408 For/Rev_15 (dsDNA)
DNA 1: AAATGTCTGGCTTCGCCAGACCCACCTTTT
DNA 2: AAAAGGTGGGTCTGGCGAAGCCAGACATTT
On to B11, for which the binding signal in the assay with SmpO408 was determined as 14.3 %Rmax.

B12: ossA45-14 (dsDNA)
DNA 1: ATTGTGGGGTCACATT
DNA 2: AATGTGACCCCACAAT
Consider B12, for which, in the assay with SmpO45, the binding signal is 38.9 ± 1.1 %Rmax.

B13: OT49.10 (dsDNA)
DNA 1: CTATCATTGTCCGATGATAGCAAATTCCCC
DNA 2: GGGGAATTTGCTATCATCGGACAATGATAG
In the case of B13, the binding signal in the assay with SmpO49 was 0.584 ± 0.045 %Rmax.

B14: ossA49-13 (dsDNA)
DNA 1: TTTATGATATCAGTAT
DNA 2: ATACTGATATCATAAA
Regarding B14, the binding signal with SmpO49 worked out at 18.1 ± 1.02 %Rmax.

B15: OT408 For/Rev_13 (dsDNA)
DNA 1: AAAAACCTCTGTATCCCTTGAAATGTCTGG
DNA 2: CCAGACATTTCAAGGGATACAGAGGTTTTT
Consider B15, for which, in the assay with SmpO408, the binding signal was 4.19 %Rmax.

B16: OT49.11 (dsDNA)
DNA 1: CCGATGATAGCAAATTCCCCTTATGCTCTT
DNA 2: AAGAGCATAAGGGGAATTTGCTATCATCGG
Consider B16, for which the binding signal with SmpO49 turned out to be 0.467 ± 0.033 %Rmax.

B17: OT49.3 (dsDNA)
DNA 1: GACACTAGGTGTTTTTATGATATCACTATG
DNA 2: CATAGTGATATCATAAAAACACCTAGTGTC
Turning to B17, the binding signal with SmpO49 stood at 18.8 ± 0.402 %Rmax.

B18: OTUNa For/Rev_12 (dsDNA)
DNA 1: AAGATAAATGTTTAAAACCCTTGAAATATC
DNA 2: GATATTTCAAGGGTTTTAAACATTTATCTT
As to B18, the binding signal with SmpOUNa stood at 1.56 ± 0.168 %Rmax.

B19: ossA49-12 (dsDNA)
DNA 1: TTTATGATATCTCTAT
DNA 2: ATAGAGATATCATAAA
On to B19, for which the binding signal in the assay with SmpO49 came out at 5.13 ± 0.452 %Rmax.

B20: OT408 For/Rev_9 (dsDNA)
DNA 1: GGTACATTTTGGGTACAAAACGGTTTTATA
DNA 2: TATAAAACCGTTTTGTACCCAAAATGTACC
On to B20, for which the binding signal with SmpO408 was 4.6 %Rmax.

B21: OTUNa For/Rev_15 (dsDNA)
DNA 1: TGGCTTCGCCAGATTACCCATTATAAAATG
DNA 2: CATTTTATAATGGGTAATCTGGCGAAGCCA
Take B21: the binding signal with SmpOUNa turned out to be 5.46 ± 0.605 %Rmax.

B22: OTUNa For/Rev_13 (dsDNA)
DNA 1: TTTAAAACCCTTGAAATATCTGGCTTCGCC
DNA 2: GGCGAAGCCAGATATTTCAAGGGTTTTAAA
As for B22, the binding signal in the assay with SmpOUNa was 2.14 ± 0.24 %Rmax.

B23: ossA45-15 (dsDNA)
DNA 1: ATTGTGGGGTCACTAT
DNA 2: ATAGTGACCCCACAAT
B23: in the assay with SmpO45, the binding signal was determined as 38.6 ± 1.09 %Rmax.
